Results reported in PubChem BioAssay (NCATS).
Results filed as inconclusive are left out. Active and inactive are the calls of the source. Unless noted, calls come from the whole dose curve; as a rule, active = well fitted curve in the direction sought with a large enough effect; inconclusive = small, poorly fitted or top-dose-only effect, or another doubt; inactive = no such curve, though single readings can be large; an effect the other way counts as inactive or inconclusive.

How the values were obtained:
[1] = Cell Viability - HepG2 (AID 433; calls by dose curve;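 note: potency is the fitted concentration of half-maximal effect; potency for ATP loss meaning cytotoxicity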); conditions: qHTS
In short: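 Read-out is luciferase-based quantitation of cellular ATP as a measure of viable HepG2 cells after 40 h treatment at 37 °C. Signal decrease is scaled between DMSO-only and 100 uM tamoxifen controls, with AC50 fitted by the Hill equation.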

[2] = Cell Viability - MRC5 (AID 434; calls by dose curve;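 note: potency is the fitted concentration of half-maximal effect; cells exposed to compound for 40 hours at 37 °C; potency reflects cytotoxicity seen as loss of intracellular ATP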); conditions: MRC5 lung fibroblast viability, qHTS
In short: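 AC50 values come from Hill-equation fits of intracellular ATP loss, measured by CellTiter-Glo luminescence. Normal lung fibroblasts (MRC5) had 40 hr compound treatment at 37 C, normalized between DMSO and 100 uM tamoxifen.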

[3] = Cell Viability - SK-N-SH (AID 435; calls by dose curve;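 note: potency is the fitted concentration of half-maximal effect; compound exposure lasted 40 h at 37 °C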); conditions: SK-N-SH neuroblastoma cell viability qHTS
In short: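 Luminescent ATP signal served as the viability read-out after 40 hours of compound treatment of human neuroblastoma SK-N-SH cells. Concentration-response data, scaled between DMSO and 100 uM tamoxifen, gave AC50 values by standard Hill modeling.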

[4] = Cell Viability - N2a (AID 540); conditions: N2a mouse neuroblastoma cell viability; activity change, negative = cytotoxicity: at 92.2 µM (top of the series);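 note: cells exposed to compound for 40 h at 37 °C; plate controls were DMSO alone for no effect and tamoxifen control for full effect; nearly all actives have a fitted effect of over 45% in size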
In short: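 Cytotoxicity was scored as loss of cellular ATP in N2a cells, a mouse neuroblastoma line. Compounds are applied in a qHTS concentration series for 40 hr at 37 °C.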

[5] = Cell Viability - Renal Proximal Tubule (AID 545); conditions: renal proximal tubule cells viability, primary cells of rat origin; at 91.7 µM (top of the series); note: nearly all actives have a fitted effect of over 40% in size
In short: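 Luminescent ATP signal (CellTiter-Glo) served as the viability read-out after 40 hr compound exposure of freshly isolated rat proximal tubule cells at 37 °C. Concentration-dependent ATP loss was fitted with the Hill equation to give AC50.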

[6] = Cell Viability - Mesenchymal (AID 546); conditions: mesenchymal cells viability, qHTS; activity change, negative = cytotoxicity: at 91.7 µM (top of the series);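 note: cells exposed to compound for 40 hours before reading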
In short: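 CellTiter-Glo luminescence (intracellular ATP, 20 min room temperature) after 40 hr compound exposure at 37 °C of 1000 glomerulus-derived human kidney mesenchymal cells/well; AC50 values obtained by fitting qHTS concentration-response data to the Hill equation.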

[7] = Cellular Toxicity (caspase-3) HepG2 (AID 654); conditions: HepG2 caspase-3 activation, luminescence, 0% = DMSO only, 100% = tamoxifen; series mostly up to 92.2 µM;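 note: cells exposed to compound for 16 hours before reading; 0% = DMSO alone and 100% = caspase signal from 100 µM tamoxifen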
In short: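 Caspase 3/7 activation in HepG2 is measured as rising luminescence after a 16 hr treatment at 37 °C. Values are scaled between DMSO basal and 100 uM tamoxifen, and AC50 is fitted with the Hill equation.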

[8] = Cellular Toxicity (caspase-3) Jurkat (AID 655); conditions: Jurkat caspase-3 activation, luminescence, DMSO = 0%, tamoxifen = 100%; at 92.2 µM (top of the series);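 note: cells exposed to compound for 16 h at 37 °C before reading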
In short: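 5000 Jurkat cells/well; compound 16 hr, 37 °C; Caspase-Glo 3/7 added, 20 min RT; luminescence read. Norm: DMSO = 0%, tamoxifen 100 uM = 100%. AC50, Hill model.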

[9] = Cellular Toxicity (caspase-3) HUV-EC-C (AID 656); conditions: HUV-EC-C cells, caspase-3 activation (apoptosis), vehicle = 0, 100 µM tamoxifen = 100%; series mostly up to 92.2 µM
In short: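 qHTS; HUV-EC-C, 1000 cells/well; 5 hr settle, 16 hr cmpd, 37°C; Caspase-Glo 3/7, 20 min RT; luminescence. Norm: DMSO = 0%, tamoxifen 100 uM = 100%. Hill-fit AC50.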

[10] = Cellular Toxicity (caspase-3) SHSY5Y (AID 657); conditions: SH-SY5Y caspase-3 activation, DMSO zero, 10 µM staurosporine = 100%; series mostly up to 91.7 µM
In short: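 qHTS, SH-SY5Y, 1500 cells/well, 5 h pre-incubation 37 °C; compound 16 h 37 °C; Caspase-Glo 3/7 1 h RT; luminescence. Norm.: DMSO = 0, 10 uM staurosporine = 100%. Hill fit → AC50.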

[11] = Cellular Toxicity (caspase-3) BJ (AID 658); conditions: BJ fibroblasts, luminescence, normalized: DMSO 0%, staurosporine 100%; series mostly up to 91.7 µM
In short: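 Caspase-Glo 3/7 luminescence, read 1 hr after reagent at room temperature, in normal BJ fibroblasts exposed 16 hours at 37 °C. AC50 values from Hill-equation concentration-response, scaled between DMSO basal and 10 uM staurosporine as 100%.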

[12] = Cellular Toxicity (caspase-3) MRC-5 (AID 659); conditions: MRC-5 cells, luminescence, normalized: DMSO 0%, 10 µM staurosporine 100%; series mostly up to 91.7 µM
In short: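 Luminescent Caspase-Glo 3/7 read-out (1 h, room temperature) after a 16 h, 37 °C compound exposure of MRC-5 lung fibroblasts at 1500 cells/well. Concentration-response AC50 from Hill equation; 0% DMSO, 100% 10 uM staurosporine.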

[13] = Cellular Toxicity (caspase-3) Mesangial (AID 660); conditions: mesangial cells, normalized: DMSO 0%, 100 µM tamoxifen 100%; series mostly up to 91.7 µM;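 note: combined caspase 3 and 7 activity read by Caspase-Glo luminescence; cells exposed to compound for 16 h before the caspase read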
In short: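 Seed cells derived from normal human renal glomeruli, incubate 5 h, add compounds across concentrations and incubate 16 h at 37 °C. Caspase 3/7 activation is then quantified by luciferase light, with AC50 derived by Hill modeling.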

[14] = Cellular Toxicity (caspase-3) SK-N-SH (AID 661); conditions: SK-N-SH caspase-3 activation, qHTS, DMSO as zero, staurosporine as full; series mostly up to 91.7 µM
In short: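 Cells were seeded and incubated 5 hr at 37 °C, dosed with compound over a concentration range for 16 hr, then given Caspase-Glo 3/7 reagent for 1 hr at room temperature before luminescence reading.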

[15] = Cellular Toxicity (caspase-3) H-4-II-E (AID 663); conditions: H-4-II-E rat hepatoma; Potency: caspase-3 activation; series mostly up to 92.2 µM;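 note: cells exposed to compound for 16 hr before readout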
In short: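 Caspase 3/7 activation measured by luminescent aminoluciferin substrate cleavage after 16 hr compound treatment of H-4-II-E cells in complete medium. Increase normalized between DMSO (basal) and 100 uM tamoxifen (100%); Hill-equation AC50 from concentration-response.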

[16] = Cellular Toxicity (caspase-3) Hek293 (AID 664); conditions: HEK293 caspase-3 activation, DMSO = 0%, 100 µM tamoxifen = 100%; series mostly up to 92.2 µM;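 note: cells exposed to compound for 16 h at 37 °C before readout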
In short: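 qHTS, HEK293 (human embryonic kidney), 16 h cpd exposure in complete medium. Caspase-3/7 activation = luminescence increase; normalized to DMSO/100 uM tamoxifen; Hill-fit AC50.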

[17] = Cellular Toxicity (caspase-3) N2a (AID 665); conditions: N2a cells, luminescence, normalized: DMSO 0%, 10 µM staurosporine 100%; series mostly up to 92.2 µM;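 note: compound exposure lasted 16 h at 37 °C before readout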
In short: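 Caspase-3/7 activation, measured as increased luminescence from aminoluciferin release, is quantified in mouse N2a cells exposed to compounds for 16 h. Values are normalized to DMSO and 10 uM staurosporine, with AC50 derived by Hill modelling.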

[18] = biological target: Peroxisome proliferator-activated receptor gamma (Homo sapiens) (UniProt P37231); assay: qHTS assay for small molecule agonists of peroxisome proliferator-activated receptor gamma signaling (AID 588536; active = well fitted curve in the direction sought with a large enough effect in the signal ratio, with a control signal flat, not every such curve was filed as active; the % refers to the signal ratio;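 note: 0% = DMSO basal wells and 100% = rosiglitazone at 2 µM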); conditions: HEK293 PPARg-UAS-bla, beta-lactamase ratio, 16 h, percent of rosiglitazone response, DMSO as zero; series mostly up to 76.7 µM
In short: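 Cells were plated and held 6–6.5 h at 37 C, then compounds were added as a titration series. After a further 16 h, CCF4 dye was loaded for 2 h at room temperature and emission at 460/530 nm recorded.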

[19] = biological target: Voltage-gated inwardly rectifying potassium channel KCNH2 (Homo sapiens) (UniProt Q12809); assay: qHTS Assay for Small Molecule Inhibitors of the Human hERG Channel Activity (AID 588834); conditions: U2OS BacMam hERG, FluxOR thallium flux fluorescence; series mostly up to 92.2 µM;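 note: top concentration of the series differs between compounds; % is set by controls: 0 for no effect and ±100 for the full control effect; lower thallium flux fluorescence means stronger hERG block; nearly all actives have a fitted effect of over 50% in size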
In short: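 Step 1: BacMam hERG transduction of U2OS, 4 hrs RT. Step 2: overnight 37 °C, plate 2000 cells/well, 4 hr. Step 3: FluxOR load, compound 10 min, stimulate, read fluorescence.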

[20] = qHTS assay for small molecule activators of the p53 signaling pathway (AID 651743; active = well fitted activation curve with a large enough effect in the signal ratio, not every such curve was filed as active; the % refers to the signal ratio; note: % of control where 0% means no effect); conditions: HCT-116 p53RE-bla, beta-lactamase FRET ratio, 16 h; activation: active compounds read high
In short: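 After 16 hours compound treatment at 37 C, HCT-116 cells stably expressing p53RE-driven beta-lactamase were loaded with LiveBLAzer B/G FRET substrate for 2 hours at room temperature. Fluorescence intensity served as the p53 activation read-out.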

Chain of Peroxisome proliferator-activated receptor gamma (Homo sapiens) (P37231 whole entry, looked up): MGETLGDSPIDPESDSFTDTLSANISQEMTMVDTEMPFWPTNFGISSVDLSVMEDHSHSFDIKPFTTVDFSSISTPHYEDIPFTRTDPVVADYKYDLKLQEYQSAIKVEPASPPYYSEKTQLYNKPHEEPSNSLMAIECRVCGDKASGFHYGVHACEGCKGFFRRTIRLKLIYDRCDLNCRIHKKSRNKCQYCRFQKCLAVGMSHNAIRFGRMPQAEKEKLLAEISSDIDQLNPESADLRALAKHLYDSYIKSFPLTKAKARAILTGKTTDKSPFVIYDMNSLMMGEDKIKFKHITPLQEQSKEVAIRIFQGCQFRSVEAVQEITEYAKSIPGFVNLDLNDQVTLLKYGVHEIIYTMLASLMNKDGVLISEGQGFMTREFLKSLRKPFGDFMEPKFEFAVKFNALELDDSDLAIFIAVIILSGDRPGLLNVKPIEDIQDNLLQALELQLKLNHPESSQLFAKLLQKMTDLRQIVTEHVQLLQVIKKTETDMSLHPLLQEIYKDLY
Chain of Voltage-gated inwardly rectifying potassium channel KCNH2 (Homo sapiens) (Q12809 whole entry, looked up): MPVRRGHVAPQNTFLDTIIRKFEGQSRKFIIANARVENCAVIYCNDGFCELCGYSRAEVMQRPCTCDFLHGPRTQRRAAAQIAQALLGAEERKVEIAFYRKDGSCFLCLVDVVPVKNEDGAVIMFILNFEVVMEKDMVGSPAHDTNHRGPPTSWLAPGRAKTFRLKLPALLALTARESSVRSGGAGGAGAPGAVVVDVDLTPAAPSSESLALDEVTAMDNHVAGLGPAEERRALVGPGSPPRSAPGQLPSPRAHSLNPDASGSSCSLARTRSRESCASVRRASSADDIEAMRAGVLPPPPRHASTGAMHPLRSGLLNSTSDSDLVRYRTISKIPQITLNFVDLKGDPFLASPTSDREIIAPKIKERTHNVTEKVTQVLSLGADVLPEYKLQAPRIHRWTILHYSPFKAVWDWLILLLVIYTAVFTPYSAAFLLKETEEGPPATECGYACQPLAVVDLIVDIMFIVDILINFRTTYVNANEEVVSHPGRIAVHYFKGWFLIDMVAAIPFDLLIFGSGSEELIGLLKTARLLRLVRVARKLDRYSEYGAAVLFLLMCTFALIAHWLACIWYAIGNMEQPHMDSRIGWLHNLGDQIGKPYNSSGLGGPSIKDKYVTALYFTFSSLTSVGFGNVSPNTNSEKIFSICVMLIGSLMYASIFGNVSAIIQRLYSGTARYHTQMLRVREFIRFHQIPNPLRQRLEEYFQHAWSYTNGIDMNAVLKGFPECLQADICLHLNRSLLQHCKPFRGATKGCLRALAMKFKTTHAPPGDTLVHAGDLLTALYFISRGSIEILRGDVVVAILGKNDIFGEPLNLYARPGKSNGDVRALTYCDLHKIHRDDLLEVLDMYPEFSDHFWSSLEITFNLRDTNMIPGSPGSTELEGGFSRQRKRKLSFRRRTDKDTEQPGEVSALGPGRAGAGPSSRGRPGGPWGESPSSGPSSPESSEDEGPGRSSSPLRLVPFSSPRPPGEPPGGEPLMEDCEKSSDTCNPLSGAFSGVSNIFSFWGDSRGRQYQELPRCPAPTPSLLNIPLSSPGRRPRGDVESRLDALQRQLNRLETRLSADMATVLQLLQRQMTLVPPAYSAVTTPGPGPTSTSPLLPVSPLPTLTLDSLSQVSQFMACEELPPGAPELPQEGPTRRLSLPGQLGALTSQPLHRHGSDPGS

C=CC(=C)CCC=C(C)C
inactive: Potency [1] > 92 µM | Potency [2] > 92 µM | Potency [3] > 92 µM | activity change, negative = cytotoxicity [4] 5.78% | activity change, negative = cytotoxicity [5] 6.82% | activity change, negative = cytotoxicity [6] -3.53% | outcome [7] | caspase-3 activation [8] -0.362% | outcome [9] | outcome [10] | outcome [11] | outcome [12] | outcome [13] | outcome [14] | Potency [15] | outcome [16] | outcome [17] | outcome [18] | Potency [19] | activation [20] 0.0217%

O=C(O)c1ccccc1
inactive: Potency [1] > 92 µM | Potency [2] > 92 µM | Potency [3] > 92 µM | activity change, negative = cytotoxicity [4] 6.89% | activity change, negative = cytotoxicity [5] -3.81% | activity change, negative = cytotoxicity [6] 4.89% | outcome [7] | caspase-3 activation [8] 0.102% | outcome [9] | outcome [10] | outcome [11] | outcome [12] | outcome [13] | outcome [14] | Potency [15] | outcome [16] | outcome [17] | outcome [18] | Potency [19] | activation [20] 7.69%

C=CC(C)(CCC=C(C)C)OC(C)=O (configuration not stated)
inactive: outcome [18] | activation [20] -1.51%

COc1ccc(/C=C/c2cc(OC)cc(=O)o2)cc1
inactive: Potency [1] > 92 µM | Potency [2] > 92 µM | Potency [3] > 92 µM | activity change, negative = cytotoxicity [4] -11.5% | activity change, negative = cytotoxicity [5] -20.5% | activity change, negative = cytotoxicity [6] -3.53% | outcome [7] | caspase-3 activation [8] -4.41% | outcome [9] | outcome [10] | outcome [11] | outcome [12] | outcome [13] | outcome [14] | Potency [15] | outcome [16] | outcome [17] | outcome [18] | Potency [19] | activation [20] 10.5%

COc1cc(/C=C/c2ccccc2)oc(=O)c1
inactive: Potency [1] > 92 µM | Potency [2] > 92 µM | Potency [3] > 92 µM | activity change, negative = cytotoxicity [4] 1.71% | activity change, negative = cytotoxicity [5] -15.2% | activity change, negative = cytotoxicity [6] -9.29% | outcome [7] | caspase-3 activation [8] -4.56% | outcome [9] | outcome [10] | outcome [11] | outcome [12] | outcome [13] | outcome [14] | Potency [15] | outcome [16] | outcome [17] | outcome [18] | Potency [19] | activation [20] -4.84%
